Hit rate of the full screen: of about 320,000 compounds, about 9,100 (2.8%) were called active. Another 3% or so got no clear call; they are omitted. Calls follow the shape of the dose curve; as a rule, active = well fitted activation curve with a large enough effect; inconclusive = small, poorly fitted or top-dose-only effect; inactive = no such curve, though single readings can be large or run the other way. Many of the other results were omitted from the sample, so actives are more common in it than they were.
Assay: qHTS Assay for Rab9 Promoter Activators; also: nearly all actives have a fitted effect of over 60% in size; as to activation, negative = inhibition: % of control where 0% means no effect
Details: Huh7 Rab9 promoter-luciferase reporter, luminescence, 24 h; series mostly up to 9.22 µM; activation, negative = inhibition: at the top concentration
Summary of the method: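 Cells were plated at 1500 per well in reduced-serum medium with 10% FBS and left 2 h. Compound in DMSO was then added for 24 h at 37 °C. Reporter signal was read by luminescence after 10 min with luciferase detection reagent.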
Potency is read from the fitted curve at half-maximal effect.

| Structure (SMILES) | activation, negative = inhibition | Potency |
| --- | --- | --- |
| COn1c(-c2ccc(Cl)cc2Cl)nc2ncccc21 | -2.3% (inactive) |  |
| O=C(Cn1nnc(-c2ccccc2)n1)NC(=O)NC1CCCC1 | -3.17% (inactive) |  |
| C=CCc1c(C)nc2cc(-c3ccccc3)[nH]n2c1=O |  | 1410 nM (active) |
| C/C(=N\NC(=O)Cc1ccc(Cl)cc1)c1ccccn1 | -17% (inactive) |  |
| N#Cc1cccc(NC(=O)C2CCCN(C(=O)c3ccc(Cl)cc3)C2)c1 (centres undefined) | 2.15% (inactive) |  |
| Cc1ccc(C(=O)Cn2cc([N+](=O)[O-])nc2C)cc1 | -6.84% (inactive) |  |
| CC(C)CCNC(=O)c1ccc2c(Cl)c3c(nc2c1)CCC3 |  | 794 nM (active) |
| COc1ccc(-c2cc(C(=O)N3CCN(c4ccc(F)cc4)CC3)no2)cc1 | -6.51% (inactive) |  |
| O=C(Nc1ccc(C2CC2(Cl)Cl)cc1)c1cccc([N+](=O)[O-])c1 (centres undefined) |  | 3980 nM (active) |
| C=C1CCC(N(O)c2cc(C)on2)C(=C)CCC2C1CC2(C)C (centres undefined) | -1.42% (inactive) |  |
| COc1ccc(CCNC(=O)COC(=O)Cc2cccc(F)c2)cc1 | -4.5% (inactive) |  |
| O=C(COC(=O)c1ccc2ncsc2c1)Nc1ccc(Cl)cc1 | 1.26% (inactive) |  |
| O=C(CSc1ccc(-c2ccco2)nn1)Nc1cccc(F)c1 | -1.84% (inactive) |  |
| Cc1cccc(NC(=S)NCCc2ccc(Cl)cc2)c1C | -1.92% (inactive) |  |
| Cn1c(N)c(C(=O)COC(=O)/C=C/c2cccc(C(F)(F)F)c2)c(=O)n(C)c1=O | -0.132% (inactive) |  |
| COc1ccc(C(=O)NCc2ccc(Cl)cc2)cc1S(=O)(=O)N1CCCC1 | -4.13% (inactive) |  |
| CN(Cc1ccccc1)C(=O)c1ccc(COc2ccccc2)cc1 | -1.02% (inactive) |  |
| Cc1cc(O)ccc1-c1cnc2ccccc2n1 | 22.3% (inactive) |  |
| CCCCC(CC)C(=O)Nc1ccc(Cl)cn1 (centres undefined) | -2.96% (inactive) |  |
| CN(Cc1cccs1)C(=O)CN1C(=O)c2ccccc2S1(=O)=O | 22.4% (inactive) |  |
| O=C(COc1ccc2oc3c(c2c1)CCCC3)Nc1ccccn1 |  | 1580 nM (active) |
| OC(COc1ccc(F)cc1Cl)CN1CCc2ccccc2C1 (centres undefined) | 2.79% (inactive) |  |
| S=C(NNC(=S)NC1CC2CCC1C2)NC1CC2C=CC1C2 (centres undefined) | -0.185% (inactive) |  |
| Cn1c(CN2CCOCC2)nc2cc(NC(=O)c3ccc(Cl)cc3)ccc21 | -19.2% (inactive) |  |
| CCCCSc1nc2ccccc2[nH]1 |  | 2000 nM (active) |
| COc1cc(/C=N/O)ccc1OCc1ccc([N+](=O)[O-])cc1 |  | 2000 nM (active) |
| COc1ccc(CCNC(=O)CCc2ccccc2O)cc1OC | 19.5% (inactive) |  |
| CCN(CC)c1ccc(NC(=O)CN2C(=O)NC3(CCc4ccccc43)C2=O)cc1 (centres undefined) | -1.25% (inactive) |  |
| CC(=O)Nc1ccc(S(=O)(=O)Nc2nc(-c3ccc(C(C)(C)C)cc3)cs2)cc1 | -2.13% (inactive) |  |

Source: PubChem BioAssay AID485297 (National Center for Advancing Translational Sciences (NCATS), 2010)
